What all share (type): functional
Assay [1] has as its target Solute carrier family 2, facilitated glucose transporter member 1 (Homo sapiens) (UniProt P11166). Nature of the assay: ST_JUDE_LEISH: Cytotoxicity at 2uM final concentration against transgenic Leishmania Mexicana promastigotes LmGLUT1 that are glucose transport deficient and complemented with the human glucose transporter GLUT1. Activity is measured by DNA content using SYBR green in vitro.

The target in assay [2] is Hexose transporter 1 (Plasmodium falciparum) (UniProt O97467). Nature of the assay: ST_JUDE_LEISH: Cytotoxicity at 2uM final concentration against transgenic Leishmania Mexicana promastigotes LmPfHT that are glucose transport deficient and complemented with the Plasmodium falciparum hexose transporter. Activity is measured by DNA content using SYBR green in vitro.
The target in assay [3] is Glucose transporter (Leishmania mexicana) (UniProt O61059). Nature of the assay: ST_JUDE_LEISH: Cytotoxicity at 2uM final concentration against transgenic Leishmania Mexicana promastigotes LmGT2 that are glucose transport deficient and complemented with the L. Mexicana glucose transporter 2. Activity is measured by DNA content using SYBR green in vitro.

Results on 44 compounds are retold here after ChEMBL document CHEMBL3433997, “St. Jude Leishmania screening dataset” (2016).

Solute carrier family 2, facilitated glucose transporter member 1 (Homo sapiens), sequence (P11166 whole entry): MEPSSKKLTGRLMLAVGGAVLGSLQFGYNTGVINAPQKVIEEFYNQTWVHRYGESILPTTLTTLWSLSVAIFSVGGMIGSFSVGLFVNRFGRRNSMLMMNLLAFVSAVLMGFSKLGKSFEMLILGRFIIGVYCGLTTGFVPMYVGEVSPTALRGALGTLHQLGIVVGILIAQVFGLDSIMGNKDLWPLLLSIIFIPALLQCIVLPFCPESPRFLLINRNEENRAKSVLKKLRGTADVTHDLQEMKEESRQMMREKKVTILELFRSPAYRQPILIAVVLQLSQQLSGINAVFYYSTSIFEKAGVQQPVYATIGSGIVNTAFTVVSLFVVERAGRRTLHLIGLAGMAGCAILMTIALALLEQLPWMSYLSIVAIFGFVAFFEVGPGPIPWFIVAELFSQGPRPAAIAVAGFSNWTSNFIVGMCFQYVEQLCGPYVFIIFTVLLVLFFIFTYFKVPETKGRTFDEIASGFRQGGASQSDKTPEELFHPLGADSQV

The term inhibition denotes the relative decrease from the control value, in per cent. As for `COc1ccc(Cc2c(N)nc3nc(N)nc(N)c3c2C)cc1`, the inhibition came out at 1.48% in assay [1], 3.73% in assay [2] and 3.1% in assay [3].
In the same order, the values of `COc1ccc2nccc([C@@H](O)CN3CCC(NCCOc4ccccc4[N+](=O)[O-])CC3)c2c1` are 2.3%, 2.26% and 0.09%.
Consider `CCc1cn2c3c(cc(C(=O)N[C@@H](Cc4ccccc4)[C@H](O)CNCCOC)cc13)N(C)S(=O)(=O)CC2`, for which the inhibition in assay [1] worked out at 5.11%; in assay [2] it was 2.43%; in assay [3] it was 3.91%.
For `O=S(=O)(NCCN1CCCC1)c1ccc(-c2ccc(CNCc3ccsc3)cc2)cc1F`, the inhibition in assay [1] is 8.07%; in assay [2], 1.33%; in assay [3], -0.2%.
On to `COc1cc(Nc2nccc(N3CCC(NC(=O)Nc4cccc(C(C)=O)c4)C3)n2)cc(OC)c1OC` (configuration not stated), for which the inhibition in assay [1] came out at 2.52%; in assay [2], 2.96%; in assay [3] it was 3.92%.
For `COc1ccc(Nc2nccc(N3CCC(NS(=O)(=O)c4ccc(NC(C)=O)cc4)C3)n2)cc1` (configuration not stated), in that order: 2.99%, 2.85% and 3.38%.
For `CC(=O)COc1c(C2CCN(CCCCNC(=O)c3ccc(-c4ccc(C(F)(F)F)cc4)cc3)CC2)ccc2c1CCCC2`, the inhibition in assay [1] was determined as 0.29%; in assay [2] it was 5.93%; in assay [3] it was 0.59%.
Turning to `CC(=O)c1cccc(NC(=O)NC2CCN(c3ccnc(Nc4ccc(F)cc4)n3)C2)c1` (configuration not stated), the inhibition in assay [1] is -1.36%; in assay [2], -0.93%; in assay [3], -0.03%.
Regarding `c1ccn2c(Sc3ncnc4sccc34)ncc2c1`, the results for the inhibition in assay [1], in assay [2] and in assay [3] were -0.89%, -1.87% and -1.33%, respectively.
Take `CCNc1cc(C(=O)N[C@@H](Cc2ccccc2)[C@H](O)CNC(C)(C)Cc2cccc(Cl)c2)cc(N2CCCCS2(=O)=O)c1`: the inhibition was found to be 5.21% in assay [1], 1.94% in assay [2] and 6.82% in assay [3].
As for `CC[C@H](C)CNC(=O)c1cncc(-c2cccc(CNC3Cc4ccccc4C3)c2)c1`, the inhibition was -0.1% in assay [1], 0.31% in assay [2] and -1.15% in assay [3].
For the compound `Cc1cc(=NN=Cc2ccc(Cl)cc2)c2cccc(C)c2[nH]1`, the figures for the inhibition in assay [1], in assay [2] and in assay [3] were 10.4%, 9.15% and 6.63%, respectively.
Regarding `CO/C(=C\C=C\c1cc2cc(Cl)c(Cl)cc2[nH]1)C(=O)NCCCNCCN(C)c1ccccc1`, the inhibition turned out to be 4.77% in assay [1], 2.76% in assay [2] and 1.74% in assay [3].
For `COc1ccc2nccc([C@@H](O)CN3CCC(NCc4ccc5c(c4)NC(=O)C(C)(C)O5)CC3)c2c1`, in that order: 7.93%, 8.24% and 3.18%.
Consider `COc1cc(Nc2nc(N)c3cc(OC)c(OC)cc3n2)cc(OC)c1`, for which the inhibition in assay [1] stood at 6.58%; in assay [2], 5.6%; in assay [3], 3.12%.
Turning to `COc1cccc(Nc2nnc(SCC(=O)NNC(=O)c3ccccn3)s2)c1`, the inhibition in assay [1] is 0.56%; in assay [2] it was 2.27%; in assay [3], -1.42%.
In the same order, the values of `Cc1cccc2nc(-c3cccc(-c4ccc(CNCc5ccc(S(C)(=O)=O)cc5)cc4)c3)[nH]c12` are 11.9%, 6.88% and 7.97%.
As for `Cc1ccc(-n2c(=O)c3cccnc3n2CC(=O)Nc2cccc(C)c2C)cc1`, the inhibition in assay [1] is 8.07%; in assay [2], 5.98%; in assay [3], 7.74%.
On to `CCN(CC(C)O)C(=O)c1ccc(-c2ccc(-c3nc4cccc(C)c4[nH]3)cc2)cc1` (configuration not stated), for which the inhibition in assay [1] was 6.07%; in assay [2], -2.57%; in assay [3], 0.55%.
In the case of `COc1ccccc1-n1c(SCC(=O)c2ccc3c(c2)CC(=O)N3C)nnc1-c1cccs1`, the inhibition in assay [1] stood at 24%; in assay [2], 35.2%; in assay [3], 13.3%.
With `N#Cc1cccc(NC(=O)Nc2cccc(-c3ccc(-c4nc5cc(C(F)(F)F)ccc5[nH]4)cc3)c2)c1`, the inhibition in assay [1] is 2.29%; in assay [2] it was 2.13%; in assay [3], -7.53%.
As for `CO/C(=C\C=C\c1cc2cc(Cl)c(Cl)cc2[nH]1)C(=O)NCCCN1CCN(c2ccc(OC)cc2)CC1`, the inhibition in assay [1] was found to be 2.11%; in assay [2], 2.47%; in assay [3] it was 1.28%.
Turning to `CS(=O)(=O)c1ccc(-n2nc(C(F)(F)F)cc2-c2ccc(C=NOCC(=O)O)o2)cc1`, the inhibition is 1.5% in assay [1], 2.45% in assay [2] and -0.38% in assay [3].
`CC(CCc1ccccc1)NCC(O)c1ccc2c3c(cccc13)C(=O)N2C` (configuration not stated): the inhibition was 1.56% in assay [1], 0.34% in assay [2] and -0.76% in assay [3].
`CC(C)(C)Oc1ccc(C[C@@H]2NC3(C(=O)N(Cc4ccc(Cl)c(Cl)c4)c4ccccc43)C3C(=O)N(c4ccc(Br)cc4)C(=O)C32)cc1` (some centres not stated): the inhibition in assay [1] turned out to be 4.6%; in assay [2] it was 4.73%; in assay [3], 2.5%.
For the compound `C[C@@H](Oc1cc(-n2cnc3cc(SCCN4CCN(C)CC4)ccc32)sc1C(N)=O)c1ccccc1Cl`, the inhibition in assay [1] turned out to be 35.4%; in assay [2], 40.9%; in assay [3], 23.6%.
For `CC(O)C1CCCCN1C(=O)c1cccc(-c2cccc(-c3nc4cc(F)ccc4[nH]3)c2)c1` (configuration not stated), the inhibition in assay [1] is 3.45%; in assay [2] it was 3.21%; in assay [3], 1.62%.
As to `CC1(C)NC(N)=NC(=N)N1OCc1cc(Cl)cc2c1OCOC2`, the inhibition in assay [1] was 2.73%; in assay [2], -0.07%; in assay [3], 0.71%.
Take `Cc1nc(-c2cccc(C(=O)NC3CCC(CCN4CCc5ccc(-c6cccnc6)cc5CC4)CC3)c2)no1` (configuration not stated): the inhibition in assay [1] was determined as 11.5%; in assay [2], 2.55%; in assay [3] it was 4.24%.
Turning to `CC(=O)c1ccc2cc(C(=O)NC3CCC(CCN4CCc5ccc(-c6noc(C)n6)cc5CC4)CC3)[nH]c2c1` (configuration not stated), the inhibition is -0.19% in assay [1], -0.01% in assay [2] and -2.09% in assay [3].
Regarding `CN(Cc1cccc(F)c1)C1CCCN(c2cc(NC(=O)c3ccccc3)ccn2)C1` (configuration not stated), the inhibition in assay [1] came out at 4.12%; in assay [2], 4.07%; in assay [3], 3.71%.
In the case of `CCc1nc(N)nc(N)c1-c1ccc(C(C)(C)C)cc1`, the values for the inhibition in assay [1], in assay [2] and in assay [3] were 13%, 3.45% and 0.88%, respectively.
As for `COc1ccc(/N=[N+](\[O-])c2ccccc2/[N+]([O-])=N/c2ccc(OC)cc2)cc1`, the inhibition in assay [1] worked out at 1.29%; in assay [2], 1.73%; in assay [3] it was 1.68%.
For the compound `Cc1[nH]c(C)c(-c2ccc(CCc3ccc(N)cc3)cc2)c(=O)c1Cl`, the inhibition was determined as 4.43% in assay [1], 6.39% in assay [2] and 1.77% in assay [3].
For `CN1CCN(c2ccnc3ccc(NC(=O)Nc4cccc5c(-c6ccncc6)cccc45)cc23)CC1`, in that order: -0.27%, -0.42% and 0.32%.
Turning to `COc1cc(CNCCCCCCNCc2cc(OC)c3ccccc3c2OC)c(OC)c2ccccc12`, the inhibition in assay [1] is 8.25%; in assay [2] it was 11.8%; in assay [3], 13.6%.
With `Clc1ccc(Nc2nc(Nc3ccc(Cl)c(Cl)c3)nc(Sc3nc4ccccc4[nH]3)n2)cc1Cl`, the inhibition was determined as 8.07% in assay [1], 9.05% in assay [2] and 7.05% in assay [3].
Consider `CC(C)C[C@H](Nc1ccnc(NCC2CCCCC2)n1)C(=O)NCCc1ccccc1`, for which the inhibition came out at 3.1% in assay [1], 0.57% in assay [2] and 0.72% in assay [3].
In the same order, the values of `CCC1CCCCN1S(=O)(=O)c1ccc(NC(=O)c2cc(C)on2)cc1` (configuration not stated) are 2.22%, 0.15% and 3.74%.
On to `CN(C)CCOc1ccc(-c2cc(-c3ccc(Cl)c(O)c3)c(-c3ccncc3)o2)cc1`, for which the inhibition in assay [1] was 4.55%; in assay [2] it was -0.72%; in assay [3], 4.9%.
Regarding `COCCOCCOCCn1ccc2c3c(N)nc(N)nc3ccc21`, the inhibition stood at 4.65% in assay [1], 1.94% in assay [2] and 2.29% in assay [3].
In the same order, the values of `Cc1cccc2nc(-c3cccc(-c4cccc(NC(=O)c5cnn6cccnc56)c4)c3)[nH]c12` are 5.09%, 4.22% and 1.19%.
`COc1ccccc1-n1c(-c2ccc3ccccc3c2)csc1=NC(=O)c1ccccc1`: the inhibition was 0.68% in assay [1], -0.46% in assay [2] and -4.04% in assay [3].
For the compound `CCOc1ncccc1CN1CCC(N2CCc3cc(NC(=O)c4ccco4)ccc32)C1` (configuration not stated), the inhibition in assay [1] was 0.43%; in assay [2] it was -0.71%; in assay [3], 1.65%.
